The campaign covered roughly 53,000 compounds. About 900 (1.7%) showed an effect of 50% or more. Many of the other results were omitted from the sample, so strong results are more common in it than they were.
tested on: Mycobacterium tuberculosis; assay: Cornell - Phenotypic assay to identify agents that inhibit growth of Mycobacterium tuberculosis; assay type: functional; parameters: scale not given: direction of the effect not stated beside the values; details: 10 mM as filed; unlikely as a test dose

Row | Structure (SMILES) | Percent Effect [%]
1 | COCC(=O)NCc1ccc(-c2ccccc2C(=O)O)cn1 | 56.05
2 | Cn1cccc1C(CNC(=O)COc1ccc(Cl)cc1Cl)N1CCCC1 (centres undefined) | 27.47
3 | Cc1cccc(CN2CC[C@@H]3[C@@H]2CCN3C(=O)Cc2cccs2)n1.O=C(O)C(F)(F)F.O=C(O)C(F)(F)F | 14.31
4 | Cn1ccnc1-c1ccc(NCCC2COc3ccccc3O2)nn1 (centres undefined) | 46.99
5 | CC(CC(=O)NS(C)(=O)=O)C1CCCCC1 (centres undefined) | -16.66
6 | O=C1CC(c2ccccc2C(F)(F)F)c2sc(N3CCOCC3)nc2N1 (centres undefined) | 43.16
7 | CCSCC(C)NCc1nc(-c2cccnc2)no1 (centres undefined) | -14.24
8 | Cc1cccc(CN2CCC3(CCC(C(=O)N(C)C)O3)CC2)n1 (centres undefined) | 35.49
9 | Cn1ccc2ccc(C(=O)NC3CCOC(C)(C)C3)cc21 (centres undefined) | 33.83
10 | CS(=O)(=O)N1CCCCCC1c1cc(-c2ccc(F)cc2)no1 (centres undefined) | 7
11 | Br.O=C(CN(C1=NCCCC1)c1ccccc1)c1ccccc1 | -16.62
12 | COC(=O)[C@@H](NC(=O)c1snnc1-c1ccc(OC)cc1)C(C)C | 58.81
13 | Cc1cccc(NC(=O)NC2CCC3(C2)OCCO3)c1Cl (centres undefined) | 24.64
14 | CCNS(=O)(=O)c1ccc2c(c1)c(=O)n(CC)c(=O)n2CC | 5.155
15 | COc1ccc(-c2nc(CN3CC(n4cccn4)C3)no2)cc1 | 15.06
16 | CC(C)c1nc(S(=O)(=O)N(C)c2ccc(F)cc2)c[nH]1 | 0.9821
17 | CC(C)(C(N)=O)S(=O)(=O)c1ccc(Br)cc1 | 7.461
18 | CCC(CO)(CO)NC(=O)C1CCC(=O)N(CCc2ccccc2)C1 (centres undefined) | 9.017
19 | COCC(C)NC(=O)CCSc1ccc(F)cc1 (centres undefined) | -22.42
20 | CO[C@@H]1CCN(Cc2nccs2)C[C@@H]1Cc1ccccc1.O=C(O)C(F)(F)F | 17.77
21 | CCOC(=O)CNC(=O)c1scnc1C | 8.54
22 | CCn1nc(C)c2nc(C)nc(NCCc3ccc(C)cc3)c21 | 87.9

Row | Structure (SMILES) | Percent Effect [%]
23 | CC(C)c1noc(CCC(=O)Nc2cc(F)ccc2F)n1 | -35.92
24 | O=C(Cn1ccc2c(Cl)cccc21)Nc1nc[nH]n1 | 5.076
25 | CC(=O)N1CCCC(c2nc(N(C)C)ncc2-c2ccccc2)C1 (centres undefined) | 12.04
26 | N#CCc1ccc(NC(=O)CNc2ccc(Br)cc2F)cc1 | 10.15
27 | CCc1noc(CN2CCN(CC(O)c3ccccc3)CC2)n1 (centres undefined) | -1.918
28 | CC(=O)N1CCC(c2nccnc2Nc2ncc(C)s2)CC1 | 21.23
29 | COCCN1CCC(Cc2cnc(-c3ccccc3C(=O)O)cn2)CC1 | -34.65
30 | CN(C)c1nccc(C2CCN(C3CCCCC3O)CC2)n1 (centres undefined) | -26.39
31 | COc1ccnc(N2CCc3ccc(OC(F)F)cc3C2)n1 | 105.8
32 | CCn1ncc(-c2cc(C(F)(F)F)nc(N3CCC(N)CC3)n2)c1C | 50.19
33 | CNC(=O)c1sc2ccccc2c1C1CCN(c2nc(C)cc(C)n2)C1 (centres undefined) | 14.17
34 | COCCOCCCNC(=O)c1cc(Cl)cc2cccnc12 | 14.25
35 | Cc1nn(C)c(N(C)C)c1CNCc1nnc2n1CCCCC2.Cl | 67.58
36 | O=C(NCC(=O)N1CCc2ccccc2C1)c1ccoc1 | -20.14
37 | Cc1noc(-c2cnc(NC(C)C)nc2-c2ccco2)c1C | 32.42
38 | Cc1csc(CNC(=O)NCC(O)c2ccccc2)n1 (centres undefined) | -28.19
39 | Cc1ncc(S(=O)(=O)Nc2ccnn2C2CCCCC2)[nH]1 | 106.2
40 | CN(C)C(=O)CNC(=O)c1ccn(-c2ccc3ccccn23)n1 | 8.811
41 | N[C@H]1CC[C@@H](n2cc(C(=O)N[C@H]3CCCc4ccccc43)nn2)CC1 | 52.81
42 | O=C(NCC(O)c1ccsc1)Nc1cccs1 (centres undefined) | 98.83
43 | CNc1nc2c(s1)C(c1ccccc1F)CC(=O)N2 (centres undefined) | -4.667
44 | COCCCN(Cc1ccncc1)c1ncc(C#N)cc1Cl | 15.37

Row | Structure (SMILES) | Percent Effect [%]
45 | CC(=O)N1CCN(c2nc3c(cnn3C(C)(C)C)c(=O)[nH]2)CC1 | 26.42
46 | COC(=O)C(NC(=O)COC1CCCC1)c1cc(F)ccc1F (centres undefined) | 63.8
47 | O=C(O)C(F)(F)F.O=C(O)C(F)(F)F.O=C1[C@H]2CN(Cc3ccc(F)cc3)C[C@H]2CN1CCN1CCCC1 | -24.72
48 | Cc1cccnc1CN(C)C(C(=O)O)c1ccc(-n2cccn2)cc1 (centres undefined) | 103.2
49 | COc1ccc2cc(NC(=O)CCNc3ncccn3)cnc2c1 | -7.502
50 | CN(C)S(=O)(=O)N1CC(c2ccnc(Nc3ccccn3)n2)C1 | 25.46
51 | CCC(=O)N1CCC(c2nc(N3CCCC3)ncc2S(C)(=O)=O)CC1 | -19.63
52 | O=C(O)C(F)(F)F.O=C(O)C(F)(F)F.c1cncc(-c2ccc3c(c2)CCC32CCN(Cc3nccs3)CC2)c1 | 61.89
53 | Cc1nc(C)n(CC2CCCN(c3ncnc4ccsc34)C2)n1 (centres undefined) | 51.96
54 | COCC1CCN(C(=O)c2cn(Cc3ccccc3F)nn2)CC1 | 25.9
55 | CN(C)Cc1cnn(-c2ccccc2C(=O)NCCC2CCCN2C)c1 (centres undefined) | 17.58
56 | Cc1nc(NC2CCCC2)cc(C2CCN2C(=O)c2ccccn2)n1 (centres undefined) | -60.39
57 | O=C(C1CCN(c2ccnc3ccc(Br)cc23)CC1)N1CCOCC1 | -18.98
58 | N#Cc1ncn(CCC(=O)Nc2c(Cl)cccc2Cl)n1 | 58.03
59 | COc1ccc(-n2ccc(CNCc3ccc(OC)c(O)c3)n2)cc1 | 31.15
60 | c1cncc(O[C@H]2COCCN(C3CCC3)C2)c1 | 18.67
61 | COc1ccc(N(c2ccccc2)c2ccc(C(=O)O)s2)cc1 | 73.26
62 | Cc1nn(C)c(Oc2ccccc2)c1CNC1CCCCNC1=O (centres undefined) | -7.334
63 | Cn1nc2c(c1NC(=O)c1cccs1)CCC2 | 1.253
64 | COC(=O)Cc1cn2cc(C(F)(F)F)ccc2n1 | -22.96
65 | Cc1cc(F)ccc1N1CCC(N2C[C@@H](CN(C)C)[C@@H](CO)C2)CC1 | 20.05
66 | CC(Nc1cccc(COCc2ccco2)c1)C(=O)NC(N)=O (centres undefined) | 25.61

Row | Structure (SMILES) | Percent Effect [%]
67 | Cc1ccn(-c2ccccc2NCc2cccnc2)n1 | -17.76
68 | CC(C)NC(=O)C1(Cc2ccccc2-c2cncnc2)CCCNC1 (centres undefined) | -1.5
69 | Cc1nn(C)cc1-c1cc(C(F)(F)F)n(CCCN)n1 | -15.46
70 | COc1ccc(CNC(C)c2cccc(Cl)c2)c(OC)c1OC (centres undefined) | -6.089
71 | CC(C)c1nn(C)c(N(C)C)c1CNC1CCC(O)CC1 (centres undefined) | 21.48
72 | COC(=O)CCc1c(C)nc2cc(O)nn2c1C | -35.79
73 | Cc1nn(C)c(N(C)C)c1CNCC(O)COc1ccccc1.Cl (centres undefined) | 25.02
74 | COc1cc(F)c(S(=O)(=O)Nc2cnc(O)cc2C)cc1OC | 3.766
75 | CN(C)C(=O)CN1CCN(c2cc(N3CCCC3CO)ncn2)CC1 (centres undefined) | 1.672
76 | O=C(NCCO)Nc1cnc2cc(Cl)ccc2c1O | 103.7
77 | CC(Cn1cccn1)NCc1csc(-c2cccs2)n1 (centres undefined) | 61.96
78 | Nc1ncc(-c2ccc(F)cc2)c(C2CCCNC2)n1 (centres undefined) | 2.627
79 | COc1ccc(C(=O)NC2CC2)c(OC)c1 | 29.69
80 | CCc1ccc(CN(C)c2cc(COC)nc3ccnn23)cc1 | 59.92
81 | CC(=O)Nc1nc(C(=O)N2CCC(Nc3cccnn3)CC2)cs1 | -42.9
82 | O=C(c1ccc(-n2cnnc2)cc1)N1CCCC(n2ccnc2)C1 (centres undefined) | 15.63
83 | COC(=O)[C@H](C)NC(=O)CSCc1nc2sc(C(C)C)cc2c(=O)[nH]1 | 57.77
84 | O=C(CCc1ccsc1)Nc1cccnc1N1CCCC1 | 8.029
85 | O=S(=O)(Nc1c(F)cccc1N1CCCC1)c1cncc(F)c1 | 35.26
86 | O=C(Nc1cccc(F)c1)NC1CCN(Cc2ccncc2)CC1 | 26.05
87 | CCc1sc(-c2nnc(CNCCn3cccn3)o2)cc1C | -21.28
88 | Cn1nc(CNC(=O)C2CC2)cc1C1CC1 | 29.19

Row | Structure (SMILES) | Percent Effect [%]
89 | Cc1cc(C)c(C(=O)N(C)CCN(C)C(=O)c2[nH]c(C)cc2C)[nH]1 | 1.614
90 | CN(C)c1ncc(-c2ccncc2)c(CCNC(=O)C2CC2)n1 | 23.54
91 | CCc1nccn1C1CCCN(C(=O)c2cn3c(C)cccc3n2)C1 (centres undefined) | 3.072
92 | COc1ccccc1CCN(C)C(C)c1nc(-c2cccnc2)no1 (centres undefined) | -40.91
93 | CCOCC(=O)NCCc1nc(C)cc(C(F)(F)F)n1 | 8.236
94 | COCCC1COC2(CCN(C(=O)c3ccncc3)CC2)C1.O=C(O)C(F)(F)F (centres undefined) | -13.79
95 | Cc1nnc(C2CCN(c3ccc(F)cc3)CC2)o1 | 0.33
96 | Cc1cc2ccccc2n1CCC(=O)N1CCCCC1CCO (centres undefined) | 105.9
97 | Cl.NCC(=O)N1CCCC1c1n[nH]cc1-c1ccccc1F (centres undefined) | -8.12
98 | O=C(N1CCOCC1)N1C[C@H]2CN(Cc3nccs3)C[C@H]2C1.O=C(O)C(F)(F)F | 17.29
99 | COc1cc(OC)cc(-c2noc(CC(N)c3ccccc3)n2)c1 (centres undefined) | 63.98
100 | Cc1nn(C)c2c(=O)n(CC(=O)NCc3ccc(N(C)C)cc3)ccc12 | 96.11
101 | Cc1ccc(CSc2nc(N)cc(NCCC(N)=O)n2)cc1 | 44.65
102 | COc1ccc2c(c1)CC(C1CCOCC1)N(C(=O)c1ccnn1C)C2 (centres undefined) | 13.18
103 | Cc1cc(C)n2c(CNCc3ccc(OC(F)F)cc3)cnc2n1 | -7.615
104 | Cc1nn2c(N3CCC(O)C3)cc(-c3ccccc3)nc2c1C (centres undefined) | 16.78
105 | CN(C)S(=O)(=O)N1CCN(c2ccnc(N3CCCCC3)n2)CC1 | 38.93
106 | O=C(c1cc(C2CC2)n[nH]1)N1C[C@H]2CC[C@](O)(c3ccccc3F)[C@H]2C1 | 50.52
107 | CN(Cc1nc2ccccc2n1C)C(=O)CCc1cscn1 | 3.18
108 | Cc1noc(C)c1CN1CCC2(CC1)NC(=O)CC2c1cnn(C)c1 (centres undefined) | 47.68
109 | N#Cc1nc(COc2ccc3c(c2)OCO3)oc1NC1CC1 | 0.1825
